Molecules are shown by their SMILES. Where two headings read alike, the source gives them in different places.

Holding throughout (design): species or system human, MV4-11 + K-562 + COLO205 + SK-N-BE2 + OVCAR-8
The test system of one test is CDK7. The following applies: read-out: apparent Kd, n = 1.
Another test relates to CDKL5. Conditions: read-out: apparent Kd, n = 1.
Another test concerns ERCC2. The following applies: read-out: apparent Kd, n = 1.
In the next test the test system is FER. The following applies: read-out: apparent Kd, n = 1.
A further test has as its system LATS1. The following applies: read-out: apparent Kd, n = 1.
In the next test the test system is MARK4. The following applies: read-out: apparent Kd, n = 1.
Another test deals with MYLK3. Conditions: read-out: apparent Kd, n = 1.
The next test concerns PIP4K2C. Conditions: read-out: apparent Kd, n = 1.
The test system of the next test is PLK4. The following applies: read-out: apparent Kd, n = 1.
In a further test the test system is PRKAA1. Conditions: read-out: apparent Kd, n = 1.
A further test has as its system PRKAG1. The following applies: read-out: apparent Kd, n = 1.
The test system of a further test is PRKCD. The following applies: read-out: apparent Kd, n = 1.
The next test deals with PRKCQ. Conditions: read-out: apparent Kd, n = 1.
Another test concerns PRKD2. The following applies: read-out: apparent Kd, n = 1.
The test system of a further test is PTK2B. The following applies: read-out: apparent Kd, n = 1.
For another test, the system named is PTK2. The following applies: read-out: apparent Kd, n = 1.
The test system of another test is RPS6KA6. Conditions: read-out: apparent Kd, n = 1.
A further test deals with STK10. The following applies: read-out: apparent Kd, n = 1.
In the next test the test system is PRKD3. The following applies: read-out: apparent Kd, n = 1.
The next test relates to DYRK1A. Conditions: read-out: apparent Kd; compound concentrations: 100 nM and 1000 nM (sheet 'Samples'), CATDS: 3.77369052298554E-3; n = 1.
Setting [1] is: compound concentrations:100 nM and 1000 nM (sheet 'Samples').

`O=C1NC(=O)C(N2CCc3ccccc32)=C1c1ccccc1Cl` [SB-373598]: the potency estimated from few doses in the test on CDK7 (setting [1]) is 93.7 nM; in the test on CDKL5 (setting [1]) it was 1390 nM; in the test with ERCC2 (setting [1]), 114 nM; with FER (setting [1]), 183 nM; in the test on LATS1 (setting [1]), 994 nM; in the test with MARK4 (setting [1]) it was 884 nM. Besides, the potency estimated from few doses in the test with MYLK3 (setting [1]) was 974 nM; with PIP4K2C (setting [1]), 1020 nM; with PLK4 (setting [1]), 273 nM; with PRKAA1 (setting [1]), 273 nM; with PRKAG1 (setting [1]), 215 nM; in the test with PRKCD (setting [1]), 2190 nM. For the same compound, the potency estimated from few doses in the test with PRKCQ (setting [1]) was 1580 nM; in the test with PRKD2 (setting [1]) it was 1920 nM; in the test with PTK2B (setting [1]), 129 nM; with PTK2 (setting [1]), 173 nM; in the test with RPS6KA6 (setting [1]), 125 nM; in the test on STK10 (setting [1]), 996 nM.

`Cc1ccc2c(-c3ccncc3)c(-c3ccc(F)cc3)nn2c1.Cl` [GW461484A]: the potency estimated from few doses in the test with CDK7 (setting [1]) was 288 nM; in the test on ERCC2 (setting [1]), 214 nM; in the test with FER (setting [1]) it was 259 nM; with PIP4K2C (setting [1]), 1560 nM; with PLK4 (setting [1]) it was 428 nM; with PRKAA1 (setting [1]), 773 nM. Besides, the potency estimated from few doses in the test with PRKAG1 (setting [1]) was 560 nM; in the test with PRKD3 (setting [1]), 2110 nM; in the test on PTK2B (setting [1]), 354 nM; with PTK2 (setting [1]), 462 nM; in the test on RPS6KA6 (setting [1]), 248 nM.

For the compound `Cn1ncc2c(N)ncnc21` [SKF-18267], the potency estimated from few doses in the test with CDK7 (compound concentrations: 100 nM and 1000 nM (sheet 'Samples'), CATDS: 5.5514862333248096E-3) was 667 nM; with DYRK1A, 1560 nM; in the test with FER (compound concentrations: 100 nM and 1000 nM (sheet 'Samples'), CATDS: 5.4218087868892397E-3), 697 nM; in the test with LATS1 (compound concentrations: 100 nM and 1000 nM (sheet 'Samples'), CATDS: 3.8471015452543802E-3), 1480 nM; in the test with MARK4 (compound concentrations: 100 nM and 1000 nM (sheet 'Samples'), CATDS: 3.8950662850455102E-3), 1430 nM; with MYLK3 (compound concentrations: 100 nM and 1000 nM (sheet 'Samples'), CATDS: 3.9686163384318402E-3) it was 1360 nM. The potency estimated from few doses in the test with PLK4 (compound concentrations: 100 nM and 1000 nM (sheet 'Samples'), CATDS: 4.9790098691835901E-3) was 821 nM; with PRKAG1 (compound concentrations: 100 nM and 1000 nM (sheet 'Samples'), CATDS: 6.4543335305036397E-3), 512 nM; in the test with PRKCD (compound concentrations: 100 nM and 1000 nM (sheet 'Samples'), CATDS: 3.5352355938645099E-3) it was 1880 nM; in the test on PRKCQ (compound concentrations: 100 nM and 1000 nM (sheet 'Samples'), CATDS: 3.4517086035176399E-3), 2030 nM; in the test on PRKD2 (compound concentrations: 100 nM and 1000 nM (sheet 'Samples'), CATDS: 4.0514258518823199E-3), 1290 nM; with PRKD3 (compound concentrations: 100 nM and 1000 nM (sheet 'Samples'), CATDS: 4.0252223893410396E-3), 1320 nM. For the same compound, the potency estimated from few doses was 423 nM in the test with PTK2B (compound concentrations: 100 nM and 1000 nM (sheet 'Samples'), CATDS: 7.2672167282142302E-3); 831 nM in the test on PTK2 (compound concentrations: 100 nM and 1000 nM (sheet 'Samples'), CATDS: 4.9483549300151902E-3); 435 nM with RPS6KA6 (compound concentrations: 100 nM and 1000 nM (sheet 'Samples'), CATDS: 7.1387563408407901E-3); 1760 nM in the test with STK10 (compound concentrations: 100 nM and 1000 nM (sheet 'Samples'), CATDS: 3.6177977688347301E-3).

Turning to `O=C1N=C(NCCc2ccc(Cl)cc2)S/C1=C\c1ccc2ncccc2c1` [RO4498479-000], the potency estimated from few doses in the test with CDK7 (compound concentrations: 100 nM and 1000 nM (sheet 'Samples'), CATDS: 2.4350372788697498E-2) was 119 nM; with CDKL5 (compound concentrations: 100 nM and 1000 nM (sheet 'Samples'), CATDS: 8.2845593333633408E-3), 909 nM; in the test on ERCC2 (compound concentrations: 100 nM and 1000 nM (sheet 'Samples'), CATDS: 2.1515421316076401E-2) it was 142 nM; in the test with FER (compound concentrations: 100 nM and 1000 nM (sheet 'Samples'), CATDS: 1.93209734431329E-2) it was 166 nM; in the test with LATS1 (compound concentrations: 100 nM and 1000 nM (sheet 'Samples'), CATDS: 9.9630845977556094E-3) it was 560 nM; with MARK4 (compound concentrations: 100 nM and 1000 nM (sheet 'Samples'), CATDS: 9.5723230975851108E-3) it was 617 nM. The potency estimated from few doses is 2040 nM in the test on MYLK3 (compound concentrations: 100 nM and 1000 nM (sheet 'Samples'), CATDS: 6.6633165686717103E-3); 930 nM in the test with PIP4K2C (compound concentrations: 100 nM and 1000 nM (sheet 'Samples'), CATDS: 8.2219500153899797E-3); 242 nM in the test on PLK4 (compound concentrations: 100 nM and 1000 nM (sheet 'Samples'), CATDS: 1.52584065926915E-2); 289 nM with PRKAA1 (compound concentrations: 100 nM and 1000 nM (sheet 'Samples'), CATDS: 1.37789233680672E-2); 312 nM with PRKAG1 (compound concentrations: 100 nM and 1000 nM (sheet 'Samples'), CATDS: 1.32160889121976E-2); 1490 nM in the test with PRKCD (compound concentrations: 100 nM and 1000 nM (sheet 'Samples'), CATDS: 7.1591971083295198E-3). The potency estimated from few doses was 1100 nM in the test with PRKCQ (compound concentrations: 100 nM and 1000 nM (sheet 'Samples'), CATDS: 7.7984631053202198E-3); 923 nM in the test on PRKD2 (compound concentrations: 100 nM and 1000 nM (sheet 'Samples'), CATDS: 8.2429468538409798E-3); 956 nM in the test with PRKD3 (compound concentrations: 100 nM and 1000 nM (sheet 'Samples'), CATDS: 8.1476846710640503E-3); 216 nM in the test on PTK2B (compound concentrations: 100 nM and 1000 nM (sheet 'Samples'), CATDS: 1.6323674836543501E-2); 242 nM with PTK2 (compound concentrations: 100 nM and 1000 nM (sheet 'Samples'), CATDS: 1.5270520713179201E-2); 260 nM in the test on RPS6KA6 (compound concentrations: 100 nM and 1000 nM (sheet 'Samples'), CATDS: 1.4642324519722799E-2). For the same compound, the potency estimated from few doses in the test with STK10 (compound concentrations: 100 nM and 1000 nM (sheet 'Samples'), CATDS: 8.8639953478003106E-3) was 751 nM.
